The values below come from PubChem BioAssay.

Activity calls are given as the source filed them. Unless noted, the rule behind the calls is not given here.

For assay [1], the system named is XIP peptide (Xip251-270) binding. The experiment in a line: small-molecule binders of XIP peptide, primary screen, biochemical, small-molecule microarray, fluorescence 635/667 nm, 0.1 µg/mL protein (AID 1182). Particulars: fluorescent protein binding, 635 nm, higher = more signal, called active from +8 up or from −8 down.
The test system of assay [2] is XIP peptide (Xip251-270). Kind of assay: small-molecule binders of XIP peptide, primary screen, biochemical, small-molecule microarray, fluorescence 635/667 nm, 0.5 µg/mL protein (AID 1183). Particulars: small-molecule microarray binding, fluorescence 635 nm; higher = more signal.
Assay [3] can be described thus: Plasmodium falciparum growth inhibition, primary screen, strain 3D7, DAPI fluorescence, 100 nL (AID 1184).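 Note: parasites grown inside human red blood cells in medium with human serum.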 Particulars: P. falciparum 3D7 growth, 3 d, higher = more signal.
For assay [4], the target named is Homeobox protein Hox-A13 (Mus musculus) (UniProt Q62424). The experiment in a line: inhibitors of HoxA13-DNA binding, primary screen, biochemical, fluorescence polarization, labeled oligonucleotide (AID 1185). Particulars: 15 min, higher = more signal, called active from +8 up or from −8 down. A general note: In fluorescence polarisation assays a small probe gives low polarisation when free and higher when bound to something large.
Chain of Homeobox protein Hox-A13 (Mus musculus) (Q62424 whole entry, looked up): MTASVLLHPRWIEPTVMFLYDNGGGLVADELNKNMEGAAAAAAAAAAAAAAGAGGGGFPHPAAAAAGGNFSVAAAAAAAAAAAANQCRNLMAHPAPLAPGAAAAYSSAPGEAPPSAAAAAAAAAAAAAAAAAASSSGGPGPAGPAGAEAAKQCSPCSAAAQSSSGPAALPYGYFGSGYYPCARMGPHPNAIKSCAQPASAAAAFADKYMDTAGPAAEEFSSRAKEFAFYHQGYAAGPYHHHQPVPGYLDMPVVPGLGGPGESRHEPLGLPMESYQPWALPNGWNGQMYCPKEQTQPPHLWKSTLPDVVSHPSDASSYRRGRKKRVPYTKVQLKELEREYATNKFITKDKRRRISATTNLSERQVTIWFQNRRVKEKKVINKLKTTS

Assay [5] can be described thus: inhibitors of hydroxyurea-induced Chk1 phosphorylation, primary screen, imaging, HeLa, phospho-Chk1 antibody, percent positive cells (AID 1186). The note with it: hydroxyurea-induced phospho-Chk1 immunofluorescence imaging, higher = more signal.
Assay [6] in a line: inhibitors of hydroxyurea-induced Chk1 phosphorylation, primary screen, imaging, HeLa, phospho-Chk1 nuclear intensity (AID 1187). Particulars: hydroxyurea-induced phospho-Chk1 immunofluorescence imaging, higher = more signal.

Consider `O=C1OCCC/C=C\[C@H]2OC34C=CCN(Cn5nnc6ccccc65)C(=O)[C@H]3N(CCCCCO)C(=O)[C@@H]4C12` (some centres not stated), for which the composite z-score in assay [1] is 0.145 (inactive); in assay [2] it was 0.545. For the same compound, the z-score in assay [3] is 0.961; in assay [4], -4.39 (inactive); in assay [5], 0.812 (inactive); in assay [6] it was 0.888 (inactive).

For the compound `CCOC(=O)[C@H]1C/C=C/C[C@H](C(=O)OCC)C(=O)O[C@H]2[C@@H](OC)O[C@H](CO)[C@@H](OC(=O)Nc3ccc4c(c3)OCO4)[C@@H]2OC1=O`, the values for the composite z-score in assay [1] and in assay [2] were 1.28 (inactive) and 0.832, respectively. In addition, the z-score was -1.95 in assay [3], -2.27 (inactive) in assay [4], -0.18 (inactive) in assay [5] and -0.0843 (inactive) in assay [6].

Consider `CN1C(=O)C2C=CC(C(O)c3ccccn3)N(Nc3ccccc3)C2C1=O` (configuration not stated), for which the composite z-score is 0.632 (inactive) in assay [1] and 0.325 in assay [2]. Besides, the z-score in assay [3] was 0.0014; in assay [4] it was -7.19 (inactive); in assay [5] it was -0.827 (inactive); in assay [6], -1.12 (inactive).

Consider `O=C(CS)NCCCCCCNC(=O)[C@H]1C[C@H]2C(=O)NCC(=O)N2[C@H]1c1ccc(O)cc1`, for which the composite z-score is 0.545 (inactive) in assay [1] and 0.832 in assay [2]. Further, the z-score in assay [3] is 0.509; in assay [4], -2.43 (inactive); in assay [5], 0.419 (inactive); in assay [6], 0.37 (inactive).

Regarding `CN1C=C(C(=O)OCCS(C)(=O)=O)C(C(=O)OCCS(C)(=O)=O)=CC(CCCO)=CC1C1CC1` (configuration not stated), the composite z-score in assay [1] was 1.7 (inactive); in assay [2], 0.01. The z-score in assay [3] is -0.766; in assay [4], -5.26 (inactive); in assay [5], -1.31 (inactive); in assay [6], -0.118 (inactive).

As to `COC(=O)[C@@]1(Cc2ccc(OC)cc2)[C@H]2c3cc(C(=O)N4CCCC4)n(Cc4cc(F)cc5c4OCOC5)c3C[C@H]2CN1C(=O)c1ccccc1`, the composite z-score was 0.365 (inactive) in assay [1] and 0.857 in assay [2]. The z-score in assay [3] was -1.72; in assay [4], -6.08 (inactive); in assay [5], 0.127 (inactive); in assay [6], -0.271 (inactive).

For `Cc1cc(C)cc(N2C(=O)CS(=O)(=O)C2c2cccc([N+](=O)[O-])c2)c1` (configuration not stated), the composite z-score in assay [1] was 2.64 (inactive); in assay [2], 0.0376. The z-score in assay [3] is 0.494; in assay [4] it was -0.0181 (inactive); in assay [5], -0.0327 (inactive); in assay [6], 0.353 (inactive).

As to `N#Cc1ccc(NN2C(C(O)C3CCCCC3)C=CC3C(=O)N(c4ccccc4)C(=O)C32)cc1` (configuration not stated), the composite z-score in assay [1] was 0.769 (inactive); in assay [2], 0.694. The z-score is 0.898 in assay [3], -2.14 (inactive) in assay [4], -0.14 (inactive) in assay [5] and -0.0947 (inactive) in assay [6].

Turning to `COc1ccc(C#Cc2ccc3c(c2)[C@]2(C(=O)N3)[C@H](C(=O)NC[C@H](O)c3ccccc3)[C@H]3C(=O)O[C@H](c4ccccc4)[C@H](c4ccccc4)N3[C@@H]2c2ccccc2OCCO)cc1`, the composite z-score in assay [1] is 0.0376 (inactive); in assay [2], 0.881. Besides, the z-score is -1.01 in assay [3], -2.33 (inactive) in assay [4], -0.166 (inactive) in assay [5] and -0.118 (inactive) in assay [6].

Consider `COCCOC(=O)N1C(=O)[C@@]2(c3cc(C#CC4(O)CCCCCC4)ccc31)[C@H](C(=O)N1CCCCCCC1)[C@H]1C(=O)O[C@H](c3ccccc3)[C@H](c3ccccc3)N1[C@@H]2c1ccccc1OCCO`, for which the composite z-score in assay [1] is -0.0713 (inactive); in assay [2], 0.762. Also, the z-score was -2.39 in assay [3], 3.19 (inactive) in assay [4], -0.0968 (inactive) in assay [5] and 0.298 (inactive) in assay [6].

Consider `Cc1ccc(S[C@]2(C(=O)NC3CC3)CC(=O)N(C3CCCCC3)[C@@H]2c2ccc(CO)cc2I)cc1`, for which the composite z-score in assay [1] is 1.01 (inactive); in assay [2] it was 0.784. For the same compound, the z-score in assay [3] was -1.34; in assay [4], -4.11 (inactive); in assay [5] it was -0.0105 (inactive); in assay [6] it was 0.06 (inactive).

With `COc1ccc([Si](C)(C)[C@H]2[C@H](CCn3cc(CCO)nn3)O[C@@]3(C(=O)N(Cc4ccc(N5CCOC5=O)cc4)c4ccccc43)[C@@H]2C)cc1`, the composite z-score was 0.523 (inactive) in assay [1] and 0.866 in assay [2]. Moreover, the z-score in assay [3] is -2.38; in assay [4], -4.22 (inactive); in assay [5] it was -1.11 (inactive); in assay [6], -0.744 (inactive).

Take `CC1CC/C=C\[C@H]2OC34C=CCN(Cc5ccccc5)C(=O)[C@H]3N(CCCCCO)C(=O)[C@@H]4C2C(=O)O1` (some centres not stated): the composite z-score in assay [1] was -0.0864 (inactive); in assay [2] it was 0.525. The z-score was 1.65 in assay [3], -5.11 (inactive) in assay [4], -0.0458 (inactive) in assay [5] and -0.0669 (inactive) in assay [6].

In the case of `CC(c1ccccc1)C(O)C1C=CC2C(=O)NC(=O)C2N1Nc1ccccn1` (configuration not stated), the composite z-score is 0.197 (inactive) in assay [1] and 0.676 in assay [2]. The z-score in assay [3] is 0.196; in assay [4] it was -1.82 (inactive); in assay [5] it was 0.651 (inactive); in assay [6], 0.136 (inactive).

For `COC(=O)[C@@]1(Cc2ccccc2)[C@H]2c3cc(C(=O)N4CCCC4)n(C)c3C[C@H]2CN1C(=O)c1ccccc1`, the composite z-score in assay [1] is -0.0625 (inactive); in assay [2], 0.46. Moreover, the z-score in assay [3] is -0.994; in assay [4] it was -5.7 (inactive); in assay [5] it was 0.0684 (inactive); in assay [6], -0.0761 (inactive).

Consider `C=CCC(OC(C)=O)[C@@H]1[C@@H](N(Cc2ccc(-c3ccccc3)cc2)C(=O)Cc2ccc(OC)cc2)c2cc(OCCCO)ccc2N1C(=O)c1ccc2ccccc2n1` (some centres not stated), for which the results for the composite z-score in assay [1] and in assay [2] were 0.0404 (inactive) and 0.219, respectively. Besides, the z-score is -2.87 in assay [3], -1.25 (inactive) in assay [4], -0.0117 (inactive) in assay [5] and 0.336 (inactive) in assay [6].

Turning to `COCCOC(=O)N1C(=O)[C@@]2(c3cc(C#CCC(C(=O)OC)C(=O)OC)ccc31)[C@H](c1ccccc1OCCO)N1[C@H](c3ccccc3)[C@H](c3ccccc3)OC(=O)[C@H]1[C@@H]2C(=O)N1CCc2cc(OC)c(OC)cc2C1`, the composite z-score in assay [1] was 0.201 (inactive); in assay [2] it was 0.64. In addition, the z-score in assay [3] is -2.06; in assay [4], 0.498 (inactive); in assay [5], -0.122 (inactive); in assay [6], 0.261 (inactive).
